The values below come from PubChem BioAssay (Tox21).

Test [1] deals with Luciferin 4-monooxygenase (Photinus pyralis) (UniProt P08659). The experiment in a line: qHTS assay to identify small molecule inhibitors of firefly luciferase (AID 1224835). Note: nearly all actives have a fitted effect of over 25% in size. Note: potency is the fitted concentration of half-maximal effect. Summed up:
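Inhibition of purified Photinus luciferase is measured by luminescence. Substrate levels (D-luciferin, ATP) sit at their KM values. Each compound is tested in a concentration series.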
In general terms: Quantitative high-throughput screening tests each substance at several concentrations.

Test [2] has as its target Nuclear receptor subfamily 1 group I member 3 (Homo sapiens) (UniProt Q14994). The test can be described thus: qHTS assay to identify small molecule antagonists of the constitutive androstane receptor (CAR) signaling pathway (AID 1224838). Note: nearly all actives have a fitted effect of over 40% in size. Note: potency is the fitted concentration of half-maximal effect. Summed up:
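Compounds were titrated across 15 concentrations onto HepG2 cells double-stably expressing hCAR and a CYP2B6-2.2kb reporter, together with 50 nM CITCO (final). After 24 h at 37 C, luciferase activity was measured by luminescence.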

Test [3] addresses Thyrotropin receptor (Homo sapiens) (UniProt P16473). The experiment in a line: qHTS assay to identify small molecule agonists of the thyroid stimulating hormone receptor (TSHR) signaling pathway (AID 1224843; calls by dose curve; note: nearly all actives have a fitted effect of over 45% in size; note: potency is the fitted concentration of half-maximal effect). The method, boiled down: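 Screening of the Tox21 10K collection used HEK293 cells engineered with TSHR at 800 cells per well. After a 30-min room-temperature compound exposure, HTRF cAMP reagents were added and fluorescence recorded 1 h later.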

A short description of test [4]: qHTS assay to identify small molecule agonists of the hypoxia (HIF-1) signaling pathway - cell viability counter screen (AID 1224844; calls by dose curve; note: nearly all actives have a fitted effect of over 50% in size; note: potency is the fitted concentration of half-maximal effect). The method, boiled down:
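Tox21 10K compounds were added to HRE-bla ME-180 cells (0.5% dialyzed FBS) and incubated 17 hrs at 37C; ATP-based CellTiter-Glo luminescence then reported cell viability in the same wells.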

Test [5] is described as follows: qHTS assay to identify small molecule antagonists of the constitutive androstane receptor (CAR) signaling pathway - cell viability counter screen (AID 1224837). Note: nearly all actives have a fitted effect of over 45% in size. Note: potency is the fitted concentration of half-maximal effect. Summed up:
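Multiplexed cytotoxicity read-out for the CAR antagonist screen: double-stable HepG2-CYP2B6-hCAR cells co-treated with 50 nM CITCO (final) and compound over 15 concentrations, incubated 23 hr, then assessed by CellTiter-Fluor fluorescence.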

Test [6] addresses Nuclear receptor subfamily 1 group I member 3 (Homo sapiens) (UniProt Q14994). The experiment in a line: qHTS assay to identify small molecule agonists of the constitutive androstane receptor (CAR) signaling pathway (AID 1224839).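 For activation: HepG2 cells stably carrying human CAR and a CYP2B6 luciferase reporter; series mostly up to about 92 µM.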 Note: nearly all actives have a fitted effect of over 15% in size. Note: potency is the fitted concentration of half-maximal effect. Summed up:
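Luminescence read-out (ONE-Glo, 30 min, room temperature) from double-stable HepG2-CYP2B6-hCAR cells exposed 24 h to 15-point compound series in presence of 0.75 uM PK11195 final.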

A short description of test [7]: qHTS assay to identify small molecule agonists of the estrogen related receptor signaling pathway with the pleiotropic PPARgamma coactivator (PGC) from Tox21 10K library (AID 1224842). Note: nearly all actives have a fitted effect of over 15% in size. Note: potency is the fitted concentration of half-maximal effect. Summed up:
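Luminescence from One-Glo (30 min, room temperature) measured after PGC/ERR cells had 18 h at 37 C with pinned compound (23 nL in DMSO). Cells had been seeded at 2,000 per well and pre-incubated 6 h.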

A short description of test [8]: qHTS assay to identify small molecule antagonists of the estrogen related receptor signaling pathway with the pleiotropic PPARgamma coactivator (PGC) from Tox21 10K library - cell viability counter screen (AID 1224840; active = well fitted cell-killing curve with a large enough effect in the repeat runs, not every such curve was filed as active; note: nearly all actives have a fitted effect of over 40% in size; note: potency is the fitted concentration of half-maximal effect). The method, boiled down: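 Step one, plate 2,000 PGC/ERR cells per well; step two, incubate 6 h at 37 C/5% CO2; step three, pin-transfer compounds; step four, incubate 17.5 h; step five, add CellTiter-Fluor and read fluorescence after 30 min.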

Test [9] in a line: qHTS assay to identify small molecule antagonists of the estrogen related receptor signaling pathway with the pleiotropic PPARgamma coactivator (PGC) from Tox21 10K library (AID 1224841; call rule not given here; note: actives are mostly falling curves and most rising ones were filed inactive; nearly all actives have a fitted effect of over 50% in size; note: potency is the fitted concentration of half-maximal effect). Summed up:
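Antagonism in this quantitative HTS is taken from loss of luciferase signal in PGC/ERR cells. Cells (2,000/well) are treated with compounds in DMSO after a 6 h settling period and read by One-Glo luminescence after 18 h.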

Test [10] in a line: qHTS assay to identify small molecule agonists of H2AX (AID 1224845; active = well fitted activation curve with a large enough effect in the signal ratio in the repeat runs, not every such curve was filed as active; the % refers to the signal ratio; note: potency is the fitted concentration of half-maximal effect). The method, boiled down:
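Phospho-H2AX Ser139 measured by HTRF (ex 320 nm; em 665 and 620 nm) after 24 hr antibody incubation. Compounds, 15 concentrations, 0.76% DMSO, were applied to CHO-K1 cells for 3hr at 37C before lysis.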

Test [11] can be described thus: qHTS assay to identify small molecule agonists of the hypoxia (HIF-1) signaling pathway (AID 1224846; active = well fitted activation curve with a large enough effect in the signal ratio in the repeat runs, not every such curve was filed as active; the % refers to the signal ratio). The method, boiled down:
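Steps: seed ME-180 HRE-bla cells (2,000/well, 0.5% dialyzed FBS); incubate 5 hrs at 37C; pin-transfer compounds or DMSO; incubate 17 hrs; add LiveBLAzer B/G substrate CCF4-AM; measure reporter activation by FRET.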

The nature of test [12]: qHTS assay to identify small molecule agonists of the constitutive androstane receptor (CAR) signaling pathway - cell viability counter screen (AID 1224836). Note: series mostly up to about 92 µM; nearly all actives have a fitted effect of over 45% in size. Summed up:
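Viability read-out: CellTiter-Fluor fluorescence after 23 h compound exposure at 37 C/5% CO2 in double-stable HepG2-CYP2B6-hCAR cells, with PK11195 present at 0.75 uM final; compounds tested in 15-point titration.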

Inconclusive results are not listed. The source made the active and inactive calls. Unless noted, calls come from the whole dose curve; as a rule, active = well fitted curve in the direction sought with a large enough effect in the repeat runs; inconclusive = weak or mixed curves; inactive = no such curve, though single readings can be large; an effect the other way counts as inactive or inconclusive.

Luciferin 4-monooxygenase (Photinus pyralis), sequence (P08659 whole entry, looked up): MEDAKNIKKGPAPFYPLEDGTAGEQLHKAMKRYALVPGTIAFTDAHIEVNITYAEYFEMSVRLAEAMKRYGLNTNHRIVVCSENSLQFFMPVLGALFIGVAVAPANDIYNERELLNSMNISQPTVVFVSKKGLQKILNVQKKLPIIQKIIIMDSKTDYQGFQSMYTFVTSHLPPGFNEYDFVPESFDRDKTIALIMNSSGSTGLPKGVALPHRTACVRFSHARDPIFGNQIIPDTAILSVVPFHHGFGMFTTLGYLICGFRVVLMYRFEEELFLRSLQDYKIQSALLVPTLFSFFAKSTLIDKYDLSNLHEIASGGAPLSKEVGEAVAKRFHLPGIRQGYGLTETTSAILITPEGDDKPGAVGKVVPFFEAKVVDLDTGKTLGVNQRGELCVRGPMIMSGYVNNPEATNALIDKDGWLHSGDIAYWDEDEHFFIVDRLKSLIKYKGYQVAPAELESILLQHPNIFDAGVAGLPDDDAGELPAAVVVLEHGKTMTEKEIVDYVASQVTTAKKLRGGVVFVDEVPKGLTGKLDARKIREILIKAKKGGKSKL
Nuclear receptor subfamily 1 group I member 3 (Homo sapiens), sequence (Q14994 whole entry, looked up): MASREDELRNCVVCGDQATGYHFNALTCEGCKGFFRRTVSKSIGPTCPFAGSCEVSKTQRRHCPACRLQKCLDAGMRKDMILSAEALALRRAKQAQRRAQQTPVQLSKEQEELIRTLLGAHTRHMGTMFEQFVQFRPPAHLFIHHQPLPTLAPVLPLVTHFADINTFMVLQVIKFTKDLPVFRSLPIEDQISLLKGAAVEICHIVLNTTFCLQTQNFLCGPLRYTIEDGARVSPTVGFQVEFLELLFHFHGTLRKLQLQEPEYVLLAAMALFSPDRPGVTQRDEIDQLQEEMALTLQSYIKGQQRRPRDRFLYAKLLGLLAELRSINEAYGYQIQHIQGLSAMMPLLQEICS
Thyrotropin receptor (Homo sapiens), sequence (P16473 whole entry, looked up): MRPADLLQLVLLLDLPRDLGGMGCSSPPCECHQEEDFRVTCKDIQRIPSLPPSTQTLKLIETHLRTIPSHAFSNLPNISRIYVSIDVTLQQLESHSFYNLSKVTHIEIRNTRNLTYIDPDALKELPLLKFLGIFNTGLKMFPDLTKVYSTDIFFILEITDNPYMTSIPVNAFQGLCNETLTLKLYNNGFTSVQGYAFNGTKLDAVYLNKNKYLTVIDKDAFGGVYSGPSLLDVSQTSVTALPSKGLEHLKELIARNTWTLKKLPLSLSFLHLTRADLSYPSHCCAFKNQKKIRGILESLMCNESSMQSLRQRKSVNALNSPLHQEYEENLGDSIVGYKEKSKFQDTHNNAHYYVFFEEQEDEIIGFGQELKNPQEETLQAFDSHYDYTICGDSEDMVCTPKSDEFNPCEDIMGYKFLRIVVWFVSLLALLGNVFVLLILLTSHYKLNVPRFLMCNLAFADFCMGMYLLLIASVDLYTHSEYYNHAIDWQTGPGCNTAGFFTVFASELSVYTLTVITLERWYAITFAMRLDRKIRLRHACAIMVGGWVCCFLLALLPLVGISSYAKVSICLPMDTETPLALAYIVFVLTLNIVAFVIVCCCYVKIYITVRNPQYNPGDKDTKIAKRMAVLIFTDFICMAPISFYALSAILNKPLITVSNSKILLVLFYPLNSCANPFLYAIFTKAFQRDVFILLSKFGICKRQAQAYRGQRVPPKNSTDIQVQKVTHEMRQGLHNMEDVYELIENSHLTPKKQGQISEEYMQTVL

Consider `CC(C)(c1ccc(Oc2ccc(N)cc2)cc1)c1ccc(Oc2ccc(N)cc2)cc1`, for which the Potency in [1] was 22.4 µM (active); in test [3], 27.3 µM (active); in test [4] it was 24.5 µM (active). The Potency result in [2] is “inactive”.

As to `Cc1c(Cl)c(=O)oc2cc(O)ccc12`, the Potency entry in test [1], in test [2], in [3] and in test [4] was “inactive” each time.

Regarding `Clc1nc(C(Cl)(Cl)Cl)c(Cl)c(Cl)c1Cl`, the Potency entry in test [1], in [5], in test [6] and in test [7] was “inactive” in each case. In addition, the Potency is 54.5 µM (active) in test [2] and 4.9 µM (active) in test [4].

As to `CCCCCCCCCCCCN1CCCC1=O`, the values for the Potency in test [1] and in test [6] were 44.8 µM (active) and 54.5 µM (active), respectively. Also, the Potency entry in test [5], in test [2], in [8], in test [9], in [7] and in test [10] was “inactive” each time.

Take `Nc1ccc(N)c([N+](=O)[O-])c1`: the Potency in [1] was 35.6 µM (active).

Consider `CN1CC[C@H](c2c(O)cc(O)c3c(=O)cc(-c4ccccc4Cl)oc23)[C@H](O)C1`, for which the Potency in test [5] was 0.0944 µM (active); in test [2] it was 0.596 µM (active); in test [7], 0.531 µM (active). Further, the Potency entry in test [6], in test [9], in [4] and in test [10] was “inactive” each time.

For the compound `O=C(Nc1ccc([N+](=O)[O-])cc1)Nc1ccc([N+](=O)[O-])cc1` (tested in a mixture with another compound), the Potency entry in test [1], in [5], in test [8], in test [3], in test [4] and in [10] was “inactive” throughout. Also, the Potency result in test [11] is “inactive”.

As to `Nc1ccc(Cl)c([N+](=O)[O-])c1`, the Potency entry in [1], in test [12], in [5], in test [8], in [4] and in test [10] was “inactive” in each case. For the same compound, in test [11], the Potency entry is “inactive”.

With `O[Si](c1ccccc1)(c1ccccc1)c1ccccc1`, the Potency entry in test [1], in test [12], in [5], in test [2], in test [7] and in test [4] was “inactive” each time. For the same compound, the Potency result in test [10] and in [11] was “inactive” in each case. Further, the Potency is 30.6 µM (active) in [6], 68.6 µM (active) in test [9] and 48.6 µM (active) in test [3].

For `C=C1C(CCl)(CCl)C2(Cl)C(Cl)C(Cl)C1(Cl)C2(Cl)Cl` (configuration not stated), the Potency entry in [1], in test [5], in test [2] and in test [7] was “inactive” in each case. Also, the Potency is 8.53 µM (active) in test [6]; 53.8 µM (active) in test [8]; 60.4 µM (active) in test [9]; 17 µM (active) in test [3]; 24.3 µM (active) in [4]; 99.6 µM (active) in [10].

Take `Oc1cccc2c(O)cccc12`: the Potency entry in [2], in [7] and in [3] was “inactive” in each case. For the same compound, the Potency in [6] was 30.6 µM (active); in test [9] it was 2.73 µM (active).

`CCOC(=O)C1=NN(c2ccc(Cl)cc2Cl)C(C)(C(=O)OCC)C1` (configuration not stated): the Potency entry in test [1], in [5], in test [8], in [7], in test [4] and in [10] was “inactive” in each case. The Potency entry in test [11] is “inactive”.

Regarding `O=C1Cc2ccccc2C1`, the Potency entry in test [1] is “inactive”.

Regarding `CCCCCCCCCC[N+](C)(CCCCCCCCCC)CCC[Si](OC)(OC)OC`, the Potency in test [1] was 79.6 µM (active); in test [4], 54.9 µM (active). Also, the Potency result in test [12], in [5], in test [2], in [6] and in test [10] was “inactive” each time.

In the case of `O=C1OC2(c3ccccc31)c1ccc(O)c(Br)c1Oc1c2ccc(O)c1Br`, the Potency in [1] is 35.6 µM (active). In addition, the Potency result in test [5], in test [2], in test [6], in test [9], in [7] and in test [4] was “inactive” throughout.
